Laboratory results reported in publication PMC7862700, “An all-to-all approach to the identification of sequence-specific readers for epigenetic DNA modifications on cytosine”.

Tests used:
Assay in all cases: DAPPL (digital affinity profiling via proximity ligation, sequencing); 10 mM Tris-HCl pH 7.5, 50 mM NaCl, 1 mM DTT, 4% glycerol, room temperature, 30 min; GST-TFs on glutathione beads, 16-mer random dsDNA library, 0.1% formaldehyde crosslink after washing; high values mean tight binding
[1] = molecular target: T1, FLI1 (Homo sapiens, UniProt Q01543 1-452); details: protein: recombinant; tags: N-terminal GST; dsDNA, one strand shown
T1 sequence: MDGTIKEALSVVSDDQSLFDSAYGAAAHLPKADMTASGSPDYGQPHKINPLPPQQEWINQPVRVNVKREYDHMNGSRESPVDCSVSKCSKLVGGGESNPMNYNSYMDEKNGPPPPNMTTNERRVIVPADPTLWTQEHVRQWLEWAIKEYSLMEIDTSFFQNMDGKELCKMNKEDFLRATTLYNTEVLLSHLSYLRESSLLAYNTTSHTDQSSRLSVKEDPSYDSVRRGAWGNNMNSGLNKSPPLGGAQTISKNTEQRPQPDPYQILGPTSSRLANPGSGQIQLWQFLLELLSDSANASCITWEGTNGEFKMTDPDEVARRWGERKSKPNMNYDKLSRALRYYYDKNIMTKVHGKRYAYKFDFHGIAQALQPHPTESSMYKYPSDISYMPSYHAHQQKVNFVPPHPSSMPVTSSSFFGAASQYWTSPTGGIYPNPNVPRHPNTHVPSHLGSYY
Method in brief: (§1)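 Human transcription factors carrying a GST fusion were produced in yeast, bound to glutathione beads, tagged with DNA barcodes and pooled together with a tag-only sample. Each pool was held with 200 nmole of a random double-stranded 16-mer DNA library in Tris/NaCl/DTT/glycerol buffer for 30 min at room temperature, then washed, crosslinked in 0.1% formaldehyde, proximity-ligated with BsaI/T4 ligase (1 h, 37 °C), PCR-amplified and sequenced on an Illumina NextSeq500. Binding signal is the read frequency of each hexamer for a given factor divided by its frequency in the tag-only sample.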

[2] = molecular target: T2, ELK1 (Homo sapiens, UniProt P19419 1-428); details: protein: recombinant; tags: N-terminal GST; dsDNA, one strand shown
T2 sequence: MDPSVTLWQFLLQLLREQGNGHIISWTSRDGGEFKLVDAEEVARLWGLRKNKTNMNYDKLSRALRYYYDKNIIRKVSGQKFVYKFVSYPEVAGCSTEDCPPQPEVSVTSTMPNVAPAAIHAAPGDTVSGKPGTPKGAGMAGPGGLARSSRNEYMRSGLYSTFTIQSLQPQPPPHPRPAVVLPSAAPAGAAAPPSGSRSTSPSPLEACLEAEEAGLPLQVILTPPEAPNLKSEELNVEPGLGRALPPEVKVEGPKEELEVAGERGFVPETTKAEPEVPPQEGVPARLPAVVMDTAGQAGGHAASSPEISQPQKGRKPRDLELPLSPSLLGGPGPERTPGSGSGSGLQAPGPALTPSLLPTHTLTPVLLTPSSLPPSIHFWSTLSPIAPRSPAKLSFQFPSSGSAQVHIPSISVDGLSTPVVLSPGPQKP
Method in brief: as §1

[3] = molecular target: T3, GABPA (Homo sapiens, UniProt Q06546 1-454); details: protein: recombinant; tags: N-terminal GST; dsDNA, one strand shown
T3 sequence: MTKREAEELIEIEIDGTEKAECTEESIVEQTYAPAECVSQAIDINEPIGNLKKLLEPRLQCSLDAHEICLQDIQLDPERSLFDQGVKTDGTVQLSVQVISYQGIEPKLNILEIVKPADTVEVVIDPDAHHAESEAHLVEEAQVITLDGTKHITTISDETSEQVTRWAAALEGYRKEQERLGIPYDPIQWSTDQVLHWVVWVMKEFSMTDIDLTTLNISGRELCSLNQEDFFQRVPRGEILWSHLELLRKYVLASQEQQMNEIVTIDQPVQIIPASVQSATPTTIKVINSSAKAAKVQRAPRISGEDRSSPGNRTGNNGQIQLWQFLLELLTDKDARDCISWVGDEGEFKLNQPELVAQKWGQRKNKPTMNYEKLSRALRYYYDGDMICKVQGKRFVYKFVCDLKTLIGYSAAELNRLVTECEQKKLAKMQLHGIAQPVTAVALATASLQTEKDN
Method in brief: as §1

[4] = molecular target: T4, ERG (Homo sapiens, UniProt P11308 1-479); details: protein: recombinant; tags: N-terminal GST; dsDNA, one strand shown
T4 sequence: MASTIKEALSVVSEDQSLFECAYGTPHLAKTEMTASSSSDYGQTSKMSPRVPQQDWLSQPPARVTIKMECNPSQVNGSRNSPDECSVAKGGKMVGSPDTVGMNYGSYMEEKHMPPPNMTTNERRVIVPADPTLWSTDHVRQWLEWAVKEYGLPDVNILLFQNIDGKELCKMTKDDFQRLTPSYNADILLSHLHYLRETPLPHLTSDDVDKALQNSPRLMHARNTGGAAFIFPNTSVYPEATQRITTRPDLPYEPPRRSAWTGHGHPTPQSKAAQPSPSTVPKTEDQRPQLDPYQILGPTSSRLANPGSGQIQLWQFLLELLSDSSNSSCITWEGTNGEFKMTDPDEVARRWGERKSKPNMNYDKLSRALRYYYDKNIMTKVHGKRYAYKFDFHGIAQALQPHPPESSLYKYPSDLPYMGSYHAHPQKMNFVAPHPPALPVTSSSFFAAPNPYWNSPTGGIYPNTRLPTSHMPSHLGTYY
Method in brief: as §1

[5] = molecular target: ELF1 (Homo sapiens, UniProt P32519 1-619); details: protein: recombinant; tags: N-terminal GST; dsDNA, one strand shown
Method in brief: as §1

[6] = molecular target: T5, EHF (Homo sapiens, UniProt Q9NZC4 1-300); details: protein: recombinant; tags: N-terminal GST; dsDNA, one strand shown
T5 sequence: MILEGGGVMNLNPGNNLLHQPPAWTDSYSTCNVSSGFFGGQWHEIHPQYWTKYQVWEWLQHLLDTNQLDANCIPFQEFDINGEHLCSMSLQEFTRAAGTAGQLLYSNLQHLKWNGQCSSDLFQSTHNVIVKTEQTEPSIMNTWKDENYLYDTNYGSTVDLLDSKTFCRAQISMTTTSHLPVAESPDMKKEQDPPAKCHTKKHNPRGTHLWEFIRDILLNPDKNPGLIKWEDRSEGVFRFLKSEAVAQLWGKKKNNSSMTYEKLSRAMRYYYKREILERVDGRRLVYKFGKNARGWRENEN
Method in brief: as §1

[7] = molecular target: SPI1 (Homo sapiens, UniProt P17947 1-270); details: protein: recombinant; tags: N-terminal GST; dsDNA, one strand shown
Method in brief: as §1

[8] = molecular target: SPIB (Homo sapiens, UniProt Q01892 1-262); details: protein: recombinant; tags: N-terminal GST; dsDNA, one strand shown
Method in brief: as §1

[9] = molecular target: T6, ELK3 (Homo sapiens, UniProt P41970 1-407); details: protein: recombinant; tags: N-terminal GST; dsDNA, one strand shown
T6 sequence: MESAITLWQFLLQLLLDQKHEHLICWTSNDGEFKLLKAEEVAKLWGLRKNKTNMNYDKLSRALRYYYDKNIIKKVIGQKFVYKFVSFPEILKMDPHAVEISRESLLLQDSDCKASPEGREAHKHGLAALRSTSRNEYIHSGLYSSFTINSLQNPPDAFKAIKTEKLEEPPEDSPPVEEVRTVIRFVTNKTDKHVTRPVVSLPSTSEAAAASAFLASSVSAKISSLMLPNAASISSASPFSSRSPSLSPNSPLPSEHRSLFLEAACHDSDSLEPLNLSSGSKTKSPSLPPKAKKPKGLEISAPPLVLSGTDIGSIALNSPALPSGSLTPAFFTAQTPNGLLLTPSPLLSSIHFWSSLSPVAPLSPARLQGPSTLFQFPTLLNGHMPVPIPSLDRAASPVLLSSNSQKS
Method in brief: as §1

[10] = molecular target: T7, FEV (Homo sapiens, UniProt Q99581 1-238); details: protein: recombinant; tags: N-terminal GST; dsDNA, one strand shown
T7 sequence: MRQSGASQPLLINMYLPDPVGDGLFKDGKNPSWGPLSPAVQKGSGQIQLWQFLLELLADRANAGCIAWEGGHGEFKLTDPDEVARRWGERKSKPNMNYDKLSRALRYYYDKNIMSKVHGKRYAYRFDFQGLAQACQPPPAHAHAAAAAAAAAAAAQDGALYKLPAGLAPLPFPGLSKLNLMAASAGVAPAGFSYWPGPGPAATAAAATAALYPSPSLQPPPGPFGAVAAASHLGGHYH
Method in brief: as §1

[11] = molecular target: ETV5 (Homo sapiens, UniProt P41161 1-510); details: protein: recombinant; tags: N-terminal GST; dsDNA, one strand shown
Method in brief: as §1

[12] = molecular target: HSF1 (Homo sapiens, UniProt Q00613 1-529); details: protein: recombinant; tags: N-terminal GST; chain copies: 3; dsDNA, one strand shown
Method in brief: as §1

[13] = molecular target: T8, SPIC (Homo sapiens, UniProt Q8N5J4 1-248); details: protein: recombinant; tags: N-terminal GST; dsDNA, one strand shown
T8 sequence: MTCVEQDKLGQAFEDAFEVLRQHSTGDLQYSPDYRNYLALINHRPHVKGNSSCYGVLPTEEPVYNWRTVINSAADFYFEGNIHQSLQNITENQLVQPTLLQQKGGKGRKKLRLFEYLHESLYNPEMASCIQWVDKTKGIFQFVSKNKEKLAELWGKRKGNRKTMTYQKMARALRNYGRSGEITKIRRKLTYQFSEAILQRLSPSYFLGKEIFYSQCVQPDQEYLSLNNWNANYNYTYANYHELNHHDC
Method in brief: as §1

[14] = molecular target: ELF4 (Homo sapiens, UniProt Q99607 1-663); details: protein: recombinant; tags: N-terminal GST; dsDNA, one strand shown
Method in brief: as §1

[15] = molecular target: T9, ELK4 (Homo sapiens, UniProt P28324-2 1-405); details: protein: recombinant; tags: N-terminal GST; dsDNA, one strand shown
T9 sequence: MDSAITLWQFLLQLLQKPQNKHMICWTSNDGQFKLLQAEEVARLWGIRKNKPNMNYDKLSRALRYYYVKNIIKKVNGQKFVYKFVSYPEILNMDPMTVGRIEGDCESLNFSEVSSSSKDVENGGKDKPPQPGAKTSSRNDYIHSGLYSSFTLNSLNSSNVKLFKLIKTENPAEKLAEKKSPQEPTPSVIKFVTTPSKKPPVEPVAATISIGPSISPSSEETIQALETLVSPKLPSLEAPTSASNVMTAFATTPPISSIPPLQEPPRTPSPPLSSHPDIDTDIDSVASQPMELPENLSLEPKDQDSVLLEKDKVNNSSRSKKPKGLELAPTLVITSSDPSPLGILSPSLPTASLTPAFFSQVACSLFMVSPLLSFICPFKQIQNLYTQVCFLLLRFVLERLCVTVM
Method in brief: as §1

[16] = molecular target: T10, ETV2 (Homo sapiens, UniProt O00321 1-342); details: protein: recombinant; tags: N-terminal GST; dsDNA, one strand shown
T10 sequence: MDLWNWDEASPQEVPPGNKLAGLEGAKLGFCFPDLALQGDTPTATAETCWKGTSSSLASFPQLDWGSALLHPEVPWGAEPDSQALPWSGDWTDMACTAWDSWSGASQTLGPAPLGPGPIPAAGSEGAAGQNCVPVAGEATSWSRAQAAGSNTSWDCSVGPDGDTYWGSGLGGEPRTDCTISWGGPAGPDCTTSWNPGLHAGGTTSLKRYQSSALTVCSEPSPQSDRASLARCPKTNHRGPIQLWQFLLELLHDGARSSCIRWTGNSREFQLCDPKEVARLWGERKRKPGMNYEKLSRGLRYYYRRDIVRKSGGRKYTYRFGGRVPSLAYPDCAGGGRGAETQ
Method in brief: as §1

[17] = molecular target: CRX (Homo sapiens, UniProt O43186 1-299); details: protein: recombinant; tags: N-terminal GST; dsDNA, one strand shown
Method in brief: as §1

[18] = molecular target: ETV1 (Homo sapiens, UniProt P50549 1-477); details: protein: recombinant; tags: N-terminal GST; dsDNA, one strand shown
Method in brief: as §1

Sequence of ELF4 (Q99607 whole entry): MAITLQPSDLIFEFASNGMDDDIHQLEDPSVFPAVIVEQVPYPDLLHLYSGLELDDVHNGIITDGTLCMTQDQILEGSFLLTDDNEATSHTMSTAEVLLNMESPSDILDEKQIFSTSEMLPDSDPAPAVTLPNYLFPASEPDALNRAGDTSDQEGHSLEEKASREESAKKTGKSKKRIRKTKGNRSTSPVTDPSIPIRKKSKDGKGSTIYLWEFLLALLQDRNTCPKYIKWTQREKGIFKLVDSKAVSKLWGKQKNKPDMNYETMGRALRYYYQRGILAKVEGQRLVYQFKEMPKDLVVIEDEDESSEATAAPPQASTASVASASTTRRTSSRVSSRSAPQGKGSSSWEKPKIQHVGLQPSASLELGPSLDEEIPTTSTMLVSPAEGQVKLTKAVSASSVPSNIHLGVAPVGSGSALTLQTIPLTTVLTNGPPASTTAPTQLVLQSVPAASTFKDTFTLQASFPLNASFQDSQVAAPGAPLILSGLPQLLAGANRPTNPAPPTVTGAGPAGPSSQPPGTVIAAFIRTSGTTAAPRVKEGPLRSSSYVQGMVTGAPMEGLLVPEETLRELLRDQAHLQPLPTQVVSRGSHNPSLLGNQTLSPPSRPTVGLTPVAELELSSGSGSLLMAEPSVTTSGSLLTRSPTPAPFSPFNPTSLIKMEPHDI
Sequence of SPIB (Q01892 whole entry): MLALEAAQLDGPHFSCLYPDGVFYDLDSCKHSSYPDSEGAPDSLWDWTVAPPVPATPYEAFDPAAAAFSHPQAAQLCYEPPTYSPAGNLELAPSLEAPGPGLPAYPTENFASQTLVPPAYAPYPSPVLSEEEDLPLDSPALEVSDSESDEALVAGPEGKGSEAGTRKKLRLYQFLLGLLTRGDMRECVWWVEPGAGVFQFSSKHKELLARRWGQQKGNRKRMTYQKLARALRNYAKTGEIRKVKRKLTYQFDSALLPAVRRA
Sequence of ETV1 (P50549 whole entry): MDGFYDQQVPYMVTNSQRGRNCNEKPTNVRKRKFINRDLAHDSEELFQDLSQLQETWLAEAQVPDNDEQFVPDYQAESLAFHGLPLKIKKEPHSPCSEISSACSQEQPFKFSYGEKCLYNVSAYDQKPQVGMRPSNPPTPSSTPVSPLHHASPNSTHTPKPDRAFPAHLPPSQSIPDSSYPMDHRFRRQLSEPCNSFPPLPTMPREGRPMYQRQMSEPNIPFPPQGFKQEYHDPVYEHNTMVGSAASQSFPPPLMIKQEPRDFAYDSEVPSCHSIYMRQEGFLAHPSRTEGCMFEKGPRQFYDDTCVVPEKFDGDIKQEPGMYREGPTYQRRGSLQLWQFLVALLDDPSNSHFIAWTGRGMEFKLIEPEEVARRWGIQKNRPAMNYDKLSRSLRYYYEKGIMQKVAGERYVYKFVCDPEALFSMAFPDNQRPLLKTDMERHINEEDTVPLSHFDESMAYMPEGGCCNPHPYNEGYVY
Sequence of HSF1 (Q00613 whole entry): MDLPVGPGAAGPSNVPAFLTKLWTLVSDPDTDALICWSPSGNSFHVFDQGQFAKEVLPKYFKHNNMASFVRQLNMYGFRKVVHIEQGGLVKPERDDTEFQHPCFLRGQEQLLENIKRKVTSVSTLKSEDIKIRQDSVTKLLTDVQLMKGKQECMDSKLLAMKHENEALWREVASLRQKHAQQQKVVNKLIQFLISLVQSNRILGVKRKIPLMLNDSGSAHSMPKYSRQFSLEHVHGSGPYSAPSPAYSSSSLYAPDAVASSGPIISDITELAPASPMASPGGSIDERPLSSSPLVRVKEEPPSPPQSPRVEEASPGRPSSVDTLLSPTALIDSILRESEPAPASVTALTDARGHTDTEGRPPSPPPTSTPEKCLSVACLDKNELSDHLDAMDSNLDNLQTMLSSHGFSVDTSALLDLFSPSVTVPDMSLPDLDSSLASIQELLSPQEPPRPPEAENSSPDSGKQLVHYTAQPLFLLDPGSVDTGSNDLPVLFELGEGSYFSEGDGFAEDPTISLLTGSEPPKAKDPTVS
Sequence of ELF1 (P32519 whole entry): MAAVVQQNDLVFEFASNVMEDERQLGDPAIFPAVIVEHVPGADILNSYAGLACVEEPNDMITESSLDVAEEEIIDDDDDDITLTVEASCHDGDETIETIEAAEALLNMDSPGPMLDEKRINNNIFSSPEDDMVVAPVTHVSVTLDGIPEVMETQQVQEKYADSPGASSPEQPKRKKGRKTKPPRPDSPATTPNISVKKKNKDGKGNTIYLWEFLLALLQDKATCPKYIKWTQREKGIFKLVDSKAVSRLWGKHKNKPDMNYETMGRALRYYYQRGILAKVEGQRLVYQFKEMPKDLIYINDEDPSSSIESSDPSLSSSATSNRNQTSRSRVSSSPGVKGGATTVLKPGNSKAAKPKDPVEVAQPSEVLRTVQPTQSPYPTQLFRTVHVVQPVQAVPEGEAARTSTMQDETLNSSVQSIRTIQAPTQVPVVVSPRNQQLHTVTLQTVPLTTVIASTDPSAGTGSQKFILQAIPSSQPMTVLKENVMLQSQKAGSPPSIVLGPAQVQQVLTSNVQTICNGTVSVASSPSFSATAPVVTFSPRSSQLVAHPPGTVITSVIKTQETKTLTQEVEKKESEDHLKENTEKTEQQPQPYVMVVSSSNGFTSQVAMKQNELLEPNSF
Sequence of CRX (O43186 whole entry): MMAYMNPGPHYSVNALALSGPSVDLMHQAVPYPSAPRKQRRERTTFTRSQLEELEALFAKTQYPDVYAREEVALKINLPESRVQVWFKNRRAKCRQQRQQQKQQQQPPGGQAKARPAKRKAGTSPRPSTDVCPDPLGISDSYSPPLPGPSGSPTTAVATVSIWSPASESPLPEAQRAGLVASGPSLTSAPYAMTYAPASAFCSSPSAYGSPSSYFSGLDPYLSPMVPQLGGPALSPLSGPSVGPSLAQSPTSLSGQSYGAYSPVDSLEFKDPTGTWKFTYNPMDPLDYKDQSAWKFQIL
Sequence of ETV5 (P41161 whole entry): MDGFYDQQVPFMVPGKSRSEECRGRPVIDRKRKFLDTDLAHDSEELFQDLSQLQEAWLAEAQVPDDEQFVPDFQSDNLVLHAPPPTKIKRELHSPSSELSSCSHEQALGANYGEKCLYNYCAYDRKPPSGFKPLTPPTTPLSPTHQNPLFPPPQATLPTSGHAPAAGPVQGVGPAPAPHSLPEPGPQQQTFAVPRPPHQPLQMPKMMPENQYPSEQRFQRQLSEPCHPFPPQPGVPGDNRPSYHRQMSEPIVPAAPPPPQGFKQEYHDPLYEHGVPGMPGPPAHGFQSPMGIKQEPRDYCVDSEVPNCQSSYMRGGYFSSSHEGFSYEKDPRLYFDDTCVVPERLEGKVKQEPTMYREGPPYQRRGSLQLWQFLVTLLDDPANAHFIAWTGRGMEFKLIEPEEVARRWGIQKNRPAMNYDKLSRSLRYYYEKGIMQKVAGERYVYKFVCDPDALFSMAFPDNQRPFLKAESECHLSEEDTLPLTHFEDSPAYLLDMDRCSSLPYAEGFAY

**Q.** How did the binding signal [1] turn out when TTTTAG was run?
**A.** Its binding signal is 1.2 fold enrichment (6-mer frequency, TF over GST control).

**Q.** What about the binding signal [2] of the same sequence?
**A.** Its binding signal is 1.07 fold enrichment (6-mer frequency, TF over GST control).

**Q.** What about the binding signal [3] of the same sequence?
**A.** Its binding signal is 1.19 fold enrichment (6-mer frequency, TF over GST control).

**Q.** And the binding signal [4]?
**A.** The binding signal was 1.19 fold enrichment (6-mer frequency, TF over GST control).

**Q.** And the binding signal [5]?
**A.** The binding signal was 1.21 fold enrichment (6-mer frequency, TF over GST control).

**Q.** And the binding signal [6]?
**A.** Its binding signal is 1.12 fold enrichment (6-mer frequency, TF over GST control).

**Q.** What about the binding signal [7] of the same sequence?
**A.** The binding signal was 1.15 fold enrichment (6-mer frequency, TF over GST control).

**Q.** And the binding signal [8]?
**A.** Its binding signal is 1.3 fold enrichment (6-mer frequency, TF over GST control).

**Q.** And the binding signal [9]?
**A.** Its binding signal is 1.16 fold enrichment (6-mer frequency, TF over GST control).

**Q.** What about the binding signal [10] of the same sequence?
**A.** Its binding signal is 1.14 fold enrichment (6-mer frequency, TF over GST control).

**Q.** What about the binding signal [11] of the same sequence?
**A.** Its binding signal is 1.09 fold enrichment (6-mer frequency, TF over GST control).

**Q.** What about the binding signal [12] of the same sequence?
**A.** The binding signal was 1.19 fold enrichment (6-mer frequency, TF over GST control).

**Q.** What about the binding signal [13] of the same sequence?
**A.** Its binding signal is 1.13 fold enrichment (6-mer frequency, TF over GST control).

**Q.** And the binding signal [14]?
**A.** Its binding signal is 1.24 fold enrichment (6-mer frequency, TF over GST control).

**Q.** What about the binding signal [15] of the same sequence?
**A.** The binding signal was 1.1 fold enrichment (6-mer frequency, TF over GST control).

**Q.** What about the binding signal [16] of the same sequence?
**A.** The binding signal was 1.13 fold enrichment (6-mer frequency, TF over GST control).

**Q.** What about the binding signal [17] of the same sequence?
**A.** Its binding signal is 1.48 fold enrichment (6-mer frequency, TF over GST control).

**Q.** And the binding signal [18]?
**A.** Its binding signal is 1.19 fold enrichment (6-mer frequency, TF over GST control).
